Common to all, as to experiment: NCI-60 one-dose screen, 48 h (100 = growth as untreated, 0 = no growth, -100 = all killed)
Conditions in all cases: 10 µM unless noted

Assay [1] deals with SR leukemia.
Assay [2] concerns RPMI-8226 leukemia.
The test system of assay [3] is OVCAR-8 ovarian.
For assay [4], the system named is OVCAR-5 ovarian.
In assay [5] the test system is OVCAR-4 ovarian.
Assay [6] concerns IGROV1 ovarian.
Assay [7] concerns OVCAR-3 ovarian.
The subject of assay [8] is HS 578T breast.
The subject of assay [9] is NCI/ADR-RES ovarian.
For assay [10], the system named is SK-OV-3 ovarian.

Compounds without any hit were thinned out: in the full panel of roughly 83,000, 20% have a hit.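 Results are percent growth after 48 hours of single-concentration exposure. 100 means growth as in untreated cells, lower positive values show inhibition; negative values down to -100 show cell death.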 Unmarked numbers belong to inactive results. Calls of active or inactive are those of the source. Rule for the calls: active = growth percent below 10; inactive = the rest.

Consider `CC1(C)CC2=C3C=C[C@@H]4[C@@]5(C)CC[C@H](O)C(C)(C)[C@@H]5CC[C@@]4(C)[C@]3(C)CC[C@@]2(C(=O)O)CC1=O`, for which the growth in assay [1] was 50.5%; in assay [2], 4.49% (active); in [3], 62.6%; in assay [4] it was 99.5%; in assay [5] it was 38%; in assay [6], 35.3%. Besides, the growth in assay [7] is 22.2%; in assay [8], 73%; in [9], 61.2%.
`C#CCn1cnc2c(Nc3cccc(NC(=O)CCl)c3)ncnc21`: the growth in assay [1] was 9.78% (active); in assay [2], 10.4%; in assay [3], 50%; in assay [4], 43.7%; in [5], 26.9%; in [6] it was 7.54% (active). The growth in assay [7] was 31.6%; in assay [8] it was 50%; in assay [9], 49.1%.
Turning to `Nc1nc(C(=O)N/N=C/c2ccc(N3CCOCC3)cc2)nn1-c1ccc(S(N)(=O)=O)cc1`, the growth was 104% in assay [1]; 102% in assay [2]; 101% in assay [3]; 114% in assay [4]; 99.7% in assay [5]; 111% in [10]. The growth in [7] is 104%; in assay [8], 104%; in assay [9], 102%.
Regarding `C#Cc1cccc(Oc2ccc(NC(=O)CCl)cc2)c1`, the growth in assay [1] is 13% [8.25 µM]; in [2], 23.9% [8.25 µM]; in assay [3], 31.4% [8.25 µM]; in assay [4], 74.3% [8.25 µM]; in assay [5], 7.96% [8.25 µM] (active); in assay [6], -71.6% [8.25 µM] (active). The growth in assay [7] was -76.8% [8.25 µM] (active); in assay [8] it was 80.7% [8.25 µM]; in [9], 71.1% [8.25 µM].
Regarding `CC1(C)O[C@H]2OC3CCC(=O)CC3(O)[C@H]2O1` (some centres not stated), the growth in assay [1] was 107%; in assay [2] it was 96%; in assay [3] it was 98.2%; in assay [4], 107%; in [5], 110%; in assay [6], 108%. The growth in [7] is 104%; in assay [8] it was 97%; in [9], 102%.
Consider `O=C(/C=C/C12c3ccccc3C(c3ccccc31)C1C(=O)NC(=O)C12)c1ccc(F)cc1` (configuration not stated), for which the growth in assay [1] is 0.421% (active); in assay [2] it was -24% (active); in [3], -64.2% (active); in [4], 28%; in assay [5], 30.3%; in assay [6], 13.2%. The values for the growth in assay [7], in assay [8] and in assay [9] were -10.1% (active), 23.7% and 5.4% (active), respectively.
On to `COc1cccc(NC(=O)c2cccc(C3CCc4c(cc(OC)c(OC)c4OC)O3)c2)c1` (configuration not stated), for which the growth in [1] is 35.7%; in assay [2], 28.4%; in [3], 54.5%; in [4] it was 81.8%; in [5], 56.7%; in assay [6], 65.6%. Besides, the results for the growth in assay [7], in [8] and in [9] were 81.1%, 86.6% and 55.9%, respectively.
`Clc1ccc(-c2cn3ccsc3n2)c(Cl)c1Cl`: the growth in assay [1] is 49.9%; in assay [2], 67.5%; in [3] it was 95.7%; in assay [4], 88.5%; in assay [5] it was 74.1%; in [6], 77.2%. Also, the figures for the growth in assay [7], in assay [8] and in [9] were 93.3%, 84.3% and 99.6%, respectively.
On to `O=C1CCC(C(=O)NN(c2ccccc2)c2ccccc2)N1` (configuration not stated), for which the growth is 19.7% in [1]; 17.8% in [2]; 103% in assay [3]; 99.2% in assay [4]; 103% in assay [5]; 105% in [6]. Further, the growth was 95.4% in assay [7], 95.8% in [8] and 111% in assay [9].
Consider `COc1cc(/C=C2\C(=O)N(c3c(Cl)cccc3Cl)c3ccccc32)cc(OC)c1OCCCCCCn1c2ccccc2c(=O)c2ccccc21`, for which the growth in [1] is 85.7%; in [2], 102%; in assay [3], 98.3%; in [4], 88.6%; in assay [5] it was 95.5%; in assay [6] it was 75.5%. Besides, the growth in assay [7] is 104%; in [8], 113%; in [9] it was 109%.
On to `CC(C)CSc1oc(-c2ccccc2)nc1S(=O)(=O)c1ccccc1`, for which the growth in [1] is 91.7%; in assay [2], 85.9%; in assay [3], 94.7%; in assay [4], 110%; in [5] it was 86.6%; in assay [6], 94.5%. Besides, the results for the growth in assay [7], in assay [8] and in assay [9] were 97.2%, 96.6% and 82.2%, respectively.
For `O=C1Nc2ccccc2C2c3cccn3-c3ccccc3N12` (configuration not stated), the growth in [1] is 49.5%; in [2], 82.6%; in [3], 86.9%; in assay [4], 96.6%; in assay [5], 84.2%; in [6], 74.1%. The results for the growth in assay [7], in [8] and in assay [9] were 74.1%, 78.3% and 42.7%, respectively.
Regarding `COc1ccc(NC(=O)c2cccc(C3CCc4c(cc(OC)c(OC)c4OC)O3)c2)cc1` (configuration not stated), the growth in assay [1] was 5.23% (active); in assay [2] it was -24.2% (active); in assay [3], 35.1%; in [4], 64.8%; in assay [5], 53.1%; in [6] it was 37.6%. In addition, the results for the growth in [7], in [8] and in assay [9] were 6.25% (active), 22% and 8.7% (active), respectively.
